# From PubChem BioAssay (EPA / NIEHS)
# Records with an inconclusive call do not appear. Active and inactive are the calls of the source. How the source made its calls: active means hit-call score of the fitted dose curve at least 0.9, where 1 is the maximum; inconclusive means response in the unintended direction; inactive means score below 0.9.
# Columns and labels:
# [1] = target: rat Adrenergic, Alpha 1, Non-selective Receptor (Adra1), Adra1a (gene 29412) (UniProt P43140); test: NVS_GPCR_rAdra1_NonSelective: NovaScreen (NVS) G Protein-Coupled Receptor Assay for rat Adrenergic, Alpha 1, Non-selective Receptor (Adra1) (AID 2283289)
# In short: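 Chemicals first screened in duplicate at 25 uM, then actives tested in concentration series up to 50 uM. Binding measured as displacement of radioligand from rat forebrain membrane receptors, 1 h, filtration with scintillation readout; DMSO baseline.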
# [2] = target: rat Adrenergic Receptor, Beta (Adrb), Non-selective Binding, Adrb1 (gene 24925) (UniProt P18090); test: NVS_GPCR_rAdrb_NonSelective: NovaScreen (NVS) G Protein-Coupled Receptor Assay for rat Adrenergic Receptor, Beta (Adrb), Non-selective Binding (AID 2283298)
# In short: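 Rat cortical membranes incubated 1 h with beta-adrenergic radioligand and test chemical; bound ligand measured by filtration and scintillation counting. Screen at 25 uM duplicate, then concentration series with 50 uM maximum; loss of signal versus DMSO.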
# [3] = target: human Opioid Receptor Mu (Opiate Mu), OPRM1 (gene 4988) (UniProt P35372); test: NVS_GPCR_hOpiate_mu: NovaScreen (NVS) G Protein-Coupled Receptor Assay for human Opioid Receptor Mu (Opiate Mu) (AID 2283290);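 further: hits lower bound tracer signal versus DMSO meaning displacement of the ligand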
# In short: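 Cell-free radioligand binding to membranes from CHO cells expressing the receptor; bound tracer measured by filter-based scintillation counting 2.5 hours after dosing. Loss of signal versus DMSO baseline reflects displacement; primary screen at 25 uM in duplicate, actives followed up in concentration series.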
# [4] = target: guinea pig Serotonin, 5-Hydroxytryptamine Receptor 4 (5HT4), HTR4 (gene 100135548) (UniProt O70528); test: NVS_GPCR_g5HT4: NovaScreen (NVS) G Protein-Coupled Receptor Assay for guinea pig Serotonin, 5-Hydroxytryptamine Receptor 4 (5HT4) (AID 2283294)
# In short: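 Compounds first screened in duplicate at 25 uM, actives followed up in concentration series. Binding measured as displacement of specific radioligand from guinea pig striatal membranes, 1 h, filter-based scintillation read-out versus DMSO baseline.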
# [5] = target: rat Serotonin, 5-Hydroxytryptamine Receptor (5HT), Non-Selective Binding, Htr1a (gene 24473) (UniProt P19327); test: NVS_GPCR_r5HT_NonSelective: NovaScreen (NVS) G Protein-Coupled Receptor Assay for rat Serotonin, 5-Hydroxytryptamine Receptor (5HT), Non-Selective Binding (AID 2283295)
# In short: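 Rat cortex membrane preparation incubated 1 h with radioligand and test chemical; bound radioactivity counted after filtration. Screening began in duplicate at 25 uM with concentration-series follow-up; fitting relative to DMSO.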
# [6] = tested on: rat Adrenergic, Alpha 1B Receptor (Adra1B), gene 24173; test: NVS_GPCR_rAdra1B: NovaScreen (NVS) G Protein-Coupled Receptor Assay for rat Adrenergic, Alpha 1B Receptor (Adra1B) (AID 2283297)
# In short: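 Filter-binding radioligand competition on membranes from rat liver, read after 1 h by scintillation counting. Single-concentration duplicate screen at 25 uM, followed by concentration-response on actives, normalised to DMSO.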
# [7] = target: rat Gamma-Aminobutyric Acid Type B Receptor (GABBR), Gabbr1 (gene 81657) (UniProt Q9Z0U4); test: NVS_GPCR_rGABBR: NovaScreen (NVS) G Protein-Coupled Receptor Assay for rat Gamma-Aminobutyric Acid Type B Receptor (GABBR) (AID 2283301)
# In short: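 Rat cortical membrane preparation, competitive radioligand binding for 1 h with filtration and scintillation readout. Actives from duplicate single-point 25 uM screening proceeded to concentration series with 50 uM top concentration.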
# rat Adrenergic, Alpha 1, Non-selective Receptor (Adra1), Adra1a (gene 29412), sequence (P43140 whole entry, looked up): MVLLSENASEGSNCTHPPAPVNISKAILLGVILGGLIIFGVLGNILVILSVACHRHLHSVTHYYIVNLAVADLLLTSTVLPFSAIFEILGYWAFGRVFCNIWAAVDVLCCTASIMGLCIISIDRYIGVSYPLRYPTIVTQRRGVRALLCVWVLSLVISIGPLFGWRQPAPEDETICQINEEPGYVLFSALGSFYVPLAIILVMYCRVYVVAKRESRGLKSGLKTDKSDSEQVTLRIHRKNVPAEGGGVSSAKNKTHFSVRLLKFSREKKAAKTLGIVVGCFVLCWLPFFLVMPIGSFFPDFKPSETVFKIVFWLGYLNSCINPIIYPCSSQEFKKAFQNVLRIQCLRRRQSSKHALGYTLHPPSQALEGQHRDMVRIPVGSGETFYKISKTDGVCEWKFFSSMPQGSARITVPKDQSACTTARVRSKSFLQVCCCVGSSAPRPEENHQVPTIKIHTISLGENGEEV
# rat Gamma-Aminobutyric Acid Type B Receptor (GABBR), Gabbr1 (gene 81657), sequence (Q9Z0U4 whole entry, looked up): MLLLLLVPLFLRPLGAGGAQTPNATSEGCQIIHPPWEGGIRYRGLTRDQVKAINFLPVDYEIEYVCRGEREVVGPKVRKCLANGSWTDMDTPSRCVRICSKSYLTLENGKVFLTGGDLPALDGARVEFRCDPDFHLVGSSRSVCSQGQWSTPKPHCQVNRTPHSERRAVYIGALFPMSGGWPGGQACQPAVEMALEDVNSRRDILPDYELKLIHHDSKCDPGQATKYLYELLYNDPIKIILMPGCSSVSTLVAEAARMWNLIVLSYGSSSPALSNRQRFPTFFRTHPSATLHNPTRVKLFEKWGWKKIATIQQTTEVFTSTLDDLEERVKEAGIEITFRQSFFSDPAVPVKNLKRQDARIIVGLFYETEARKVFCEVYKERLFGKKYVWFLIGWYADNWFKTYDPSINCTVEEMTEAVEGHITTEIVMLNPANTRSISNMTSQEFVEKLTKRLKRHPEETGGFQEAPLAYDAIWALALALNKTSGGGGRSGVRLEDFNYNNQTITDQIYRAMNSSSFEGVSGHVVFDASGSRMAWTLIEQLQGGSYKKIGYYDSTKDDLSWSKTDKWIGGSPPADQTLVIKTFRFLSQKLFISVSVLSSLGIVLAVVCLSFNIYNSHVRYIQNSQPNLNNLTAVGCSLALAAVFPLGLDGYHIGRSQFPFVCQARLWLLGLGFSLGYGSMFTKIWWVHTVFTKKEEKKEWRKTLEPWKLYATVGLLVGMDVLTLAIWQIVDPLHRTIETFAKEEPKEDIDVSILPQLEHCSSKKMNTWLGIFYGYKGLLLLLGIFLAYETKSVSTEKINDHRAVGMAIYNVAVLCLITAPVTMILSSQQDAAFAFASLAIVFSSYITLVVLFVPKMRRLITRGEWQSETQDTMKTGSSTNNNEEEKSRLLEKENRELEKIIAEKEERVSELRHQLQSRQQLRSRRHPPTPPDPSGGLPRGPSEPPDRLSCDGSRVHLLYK
# rat Serotonin, 5-Hydroxytryptamine Receptor (5HT), Non-Selective Binding, Htr1a (gene 24473), sequence (P19327 whole entry, looked up): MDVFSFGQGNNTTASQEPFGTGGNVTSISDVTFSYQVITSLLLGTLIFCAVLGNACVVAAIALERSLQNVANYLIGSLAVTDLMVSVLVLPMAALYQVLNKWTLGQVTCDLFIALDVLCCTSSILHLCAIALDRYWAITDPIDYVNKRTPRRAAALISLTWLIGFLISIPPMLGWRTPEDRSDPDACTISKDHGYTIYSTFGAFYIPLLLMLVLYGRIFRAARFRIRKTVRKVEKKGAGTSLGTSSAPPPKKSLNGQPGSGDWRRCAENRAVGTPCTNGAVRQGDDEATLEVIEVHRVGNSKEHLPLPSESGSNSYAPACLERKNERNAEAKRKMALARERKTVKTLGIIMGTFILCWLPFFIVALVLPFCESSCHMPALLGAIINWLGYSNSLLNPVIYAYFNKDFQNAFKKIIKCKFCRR
# guinea pig Serotonin, 5-Hydroxytryptamine Receptor 4 (5HT4), HTR4 (gene 100135548), sequence (O70528 whole entry, looked up): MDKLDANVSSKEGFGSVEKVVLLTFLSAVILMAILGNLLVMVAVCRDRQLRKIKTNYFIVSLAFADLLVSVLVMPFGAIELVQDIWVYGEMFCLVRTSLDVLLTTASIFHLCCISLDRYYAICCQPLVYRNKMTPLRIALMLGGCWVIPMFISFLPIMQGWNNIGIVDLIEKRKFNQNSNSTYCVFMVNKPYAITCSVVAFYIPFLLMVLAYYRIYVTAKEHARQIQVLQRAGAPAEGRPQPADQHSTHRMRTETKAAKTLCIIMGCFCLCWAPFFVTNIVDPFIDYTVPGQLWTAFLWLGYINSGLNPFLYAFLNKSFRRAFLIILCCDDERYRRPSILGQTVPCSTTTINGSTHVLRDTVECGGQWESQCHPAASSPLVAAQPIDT
# human Opioid Receptor Mu (Opiate Mu), OPRM1 (gene 4988), sequence (P35372 whole entry, looked up): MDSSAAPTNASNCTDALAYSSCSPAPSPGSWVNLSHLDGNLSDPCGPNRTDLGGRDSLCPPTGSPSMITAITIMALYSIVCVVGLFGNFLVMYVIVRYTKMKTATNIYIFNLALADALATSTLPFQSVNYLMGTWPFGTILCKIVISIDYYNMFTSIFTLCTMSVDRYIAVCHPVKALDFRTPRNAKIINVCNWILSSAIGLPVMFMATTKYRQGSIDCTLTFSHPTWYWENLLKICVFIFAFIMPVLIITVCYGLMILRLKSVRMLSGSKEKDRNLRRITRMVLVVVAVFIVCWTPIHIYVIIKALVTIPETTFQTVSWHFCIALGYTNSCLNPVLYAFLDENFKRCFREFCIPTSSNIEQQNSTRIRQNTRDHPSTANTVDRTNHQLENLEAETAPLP
# rat Adrenergic Receptor, Beta (Adrb), Non-selective Binding, Adrb1 (gene 24925), sequence (P18090 whole entry, looked up): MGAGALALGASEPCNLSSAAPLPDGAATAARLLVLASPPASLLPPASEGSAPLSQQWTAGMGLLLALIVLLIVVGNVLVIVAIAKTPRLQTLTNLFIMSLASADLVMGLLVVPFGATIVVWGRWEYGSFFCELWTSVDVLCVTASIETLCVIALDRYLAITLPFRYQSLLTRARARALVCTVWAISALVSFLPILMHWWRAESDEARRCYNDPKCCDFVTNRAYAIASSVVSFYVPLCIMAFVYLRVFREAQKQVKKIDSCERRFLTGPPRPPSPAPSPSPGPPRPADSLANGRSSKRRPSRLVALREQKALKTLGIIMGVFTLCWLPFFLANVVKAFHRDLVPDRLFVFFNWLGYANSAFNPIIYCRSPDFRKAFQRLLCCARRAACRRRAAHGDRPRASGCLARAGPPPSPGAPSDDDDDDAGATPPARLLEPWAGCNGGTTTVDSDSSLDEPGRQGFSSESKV
structure (smiles),measurement,setting,value
Cc1cc(F)ccc1-c1cc(N2CC[C@@H](O)[C@H]2CO)ncc1N(C)C(=O)C(C)(C)c1cc(C(F)(F)F)cc(C(F)(F)F)c1,AC50,[1],20.4 µM (active)
CCCCCCCCN(C)CCCCCCCC,outcome,[2],inactive
COc1cccc([C@H](O)C2CCN(CCc3ccc(F)cc3)CC2)c1OC,AC50,[3],12.6 µM (active)
same,AC50,[4],25 µM (active)
same,AC50,[5],5.58 µM (active)
same,AC50,[6],0.26 µM (active)
same,outcome,[7],inactive
